Compounds with a hit are over-represented: about 2.5% of the library has one in this group of screens.
ATG4B inhibitor – blocks human ATG4B protease cleavage of LC3 substrate; Q9Y4P1; ATG4B cleavage of LC3-PLA2, NBD-HPC fluorescence, 1 h; inhibition, % at 8.33 µM; 340,000 tested, 0.51% active; AID 504462; in the data active = inhibition above about 40%
Target sequence (Q9Y4P1 whole entry, looked up): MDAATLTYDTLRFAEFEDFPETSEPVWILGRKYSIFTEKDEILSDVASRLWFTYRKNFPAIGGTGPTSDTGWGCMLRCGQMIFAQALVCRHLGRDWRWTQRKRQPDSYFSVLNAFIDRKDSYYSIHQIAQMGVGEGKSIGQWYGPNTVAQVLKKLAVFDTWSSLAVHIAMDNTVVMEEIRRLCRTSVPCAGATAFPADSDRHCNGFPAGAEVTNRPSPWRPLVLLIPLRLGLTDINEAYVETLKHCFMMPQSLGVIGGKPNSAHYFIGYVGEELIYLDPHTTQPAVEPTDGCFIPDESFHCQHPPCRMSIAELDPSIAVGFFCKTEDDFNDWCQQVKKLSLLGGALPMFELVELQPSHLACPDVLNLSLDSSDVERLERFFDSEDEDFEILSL
AI-2 QS mod – modulators of Vibrio harveyi AI-2 quorum sensing system. activity change, % at 7.5 µM. 300,000 tested, 0.4% active. AID 2094. Vibrio harveyi JMH597 AI-2 luminescence/OD600 ratio, 9 h; active compounds read low; strain lacks LuxN and CqsS sensors; 0 = neutral-control median; in the data active = activity change below about -75%, passing the limit was not always enough; inconclusive = no clear call, values can overlap the other calls;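 note: luminescence divided by OD600 gain over 9 h not by final OD600 alone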
Mot1-301 SUMO – SUMOylation pathway inhibition by Mot1-301 growth rescue; S. cerevisiae Mot1-301 growth rescue, ATP luminescence, 38.5C; percent above DMSO median, 100 means doubled; 320,000 tested, 1% active; growth rescue, % at 18.8 µM;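 active = every valid replicate shows activation above 250% relative to neutral control wells; inactive = the rest, any valid replicate at or below 250%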;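 note: OY570 slx delta 5 strain wells were the positive control but not used for scaling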
Efflux pump mplx – antifungal efflux pump inhibition, Nile Red retention; S. cerevisiae Candida pump triplex; inhibition, % at 10 µM; 330,000 tested, 0.44% active;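 active = plate passing quality check with inhibition over a set limit, or well fluorescence over plate mean plus 4 SD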;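 note: Nile Red retained in pooled yeast measured as flow cytometry median fluorescence; 0% = buffer negative control and 100% = Enniatin B positive control; higher means more Nile Red kept so more efflux inhibition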
V-ATPase pHluor – yeast V-ATPase proton transport regulation by pHLuorin; S. cerevisiae, pHLuorin cytosolic pH fluorescence; response, % at 10 µM; 350,000 tested, 0.37% active; AID 504577; in the data active = response mostly above about 7.3%, no sharp cut-off; inactive = mostly below about 5.4%; note: actives read high
Starred values were filed as active, the others as inactive; u = inconclusive; x = not tested or not shown.

SMILES	ATG4B inhibitor	AI-2 QS mod	Mot1-301 SUMO	Efflux pump mplx	V-ATPase pHluor
Nc1nonc1C(=O)N/N=C/c1cc(Br)ccc1O	-2	-89*	13	0	2
CCCCc1ccc(-c2nc(N)n[nH]2)cc1	-9	31	840*	0	5
O=C(CNC(=O)c1cccs1)OCc1ccc(Cl)cc1	4	-79*	-4	0	-1
CC(C)(C)S(=O)(=O)c1ccc(S(=O)(=O)C(C)(C)C)s1	x	4	949*	0	x
Cc1nc(N)nc(N)c1/C=C/C(C)(C)c1ccc(Cl)cc1	-9	-89*	x	x	0
Cc1ccc(NC(=O)Nc2cccs2)cc1	7	13	596	0	23*
C#CCOCCOCCOCCNc1nc(N2CCN(C(=O)CCCCCCCCCCNC(=O)Cn3cc(CCCCCN)nn3)CC2)nc(N2CCN(C(=O)CCCCCCCCCCNC(=O)Cn3cc(C[C@@H](C)O)nn3)CC2)n1	-14	x	-12	0	8.6*
Cc1ccc(S(=O)(=O)c2nc(S(=O)(=O)c3ccc(C)cc3)c(N3CCN(CCO)CC3)s2)cc1	-7	11	5	0	-1
COC1=C(N)C(=O)c2nc(-c3nc(C(=O)O)c(C)c(-c4ccc(OC)c(OC)c4O)c3N)ccc2C1=O	69*	x	16	0	x
COc1ccccc1C(CNC(=O)c1cc(C)nc2ccccc12)N(C)C (stereo not given)	-14	20	-14	0	-1
CCC(C)(C(=O)NC1CCCCC1)N(C(=O)c1ccccn1)c1ccccc1 (stereo not given)	-13	9	6	0	-2
O=c1[nH]c2c(=O)[nH]cnc2nc1-c1ccccc1	2	15	-9	0	0
O=C(NCCCN1CCOCC1)c1ccc2c(=O)n(Cc3ccc(Cl)cc3)c(=S)[nH]c2c1	4	11	-9	0	2
OC(CSc1ccc(F)cc1)CN1CCN(c2ccccc2)CC1 (stereo not given)	3	21	9	0	0
CC(NC(=O)OC(C)(C)C)C(=O)NC(CCC(=O)OCc1ccccc1)C(N)=O (stereo not given)	-7	22	20	0	1
O=C(C1CCC1)N1CCc2cc(S(=O)(=O)NC3CCCC3)ccc21	-8	10	-5	0	4
NC(=O)c1cccc(N=Cc2cc(Cl)cc(Cl)c2O)c1	20	11	x	x	-9
Cc1ccc(OCC(=O)NCCCNC(=O)c2ccccn2)cc1	-13	17	124	0	-1
CCCC1=C(C(=O)OCC)C(/C=C/c2ccccc2)n2ncnc2N1 (stereo not given)	-6	x	249	0	-2
CCc1ccc([C@@H]2CC=C(C(=O)O)[C@H](c3ccc(Br)cc3)N2S(=O)(=O)c2ccc(C)cc2)cc1	36	x	300*	0	0
CN(CC(=O)Nc1ccc(F)c(F)c1F)C(=O)c1ccc2c(c1)S(=O)(=O)N=C1CCCCCN12	-2	3	89	0	-4
CCCn1nc([N+](=O)[O-])c(C(C#N)c2nc3ccccc3o2)c(Cl)c1=O (stereo not given)	84*	0	-26	0	1
CCC(CC)C(=O)Nc1cccc(C(=O)Nc2nnc(C)s2)c1	-4	18	-3	0	211*
O=C(NNC(=S)NC(=O)c1ccco1)c1ccc(F)cc1	-3	-104*	-18	0	-3
Cc1ccc(N2CC(C(=O)Nc3nnc(SCC(N)=O)s3)CC2=O)cc1 (stereo not given)	-6	13	-3	0	2
SMILES	ATG4B inhibitor	AI-2 QS mod	Mot1-301 SUMO	Efflux pump mplx	V-ATPase pHluor
COc1ccc(C(=O)NCC(C)(C)N2CCOCC2)cc1S(=O)(=O)NCc1ccc(Cl)cc1	-9	x	x	x	21*
CCC(CC)C(=O)Nc1nnc(SCC(=O)NC(C)(C)C)s1	-9	5	924*	0	-3
Cc1ccc(O)c(C2=NNC(O)(C(F)(F)F)C2)c1 (stereo not given)	-1	0	340*	0	0
CCOC(=O)c1ccc(Oc2c(C)oc3c(CN4CCN(C)CC4)c(O)ccc3c2=O)cc1	6	2	357*	0	2
COC(=O)c1ccccc1C(=O)N1CCCC(CCC(=O)NCc2ccc(F)c(F)c2)C1 (stereo not given)	0	4	4	0	4
CCOC(=O)N1CCN(CC(=O)Nc2ccc(Oc3ccccc3)cc2)CC1	-4	-47	-17	0	-3

Screens (PubChem BioAssay)
